Many of the other results were omitted from the sample, so hits are more common in it than they were.
ST2 IL33 inh = inhibitors of human ST2 (IL1RL1) binding to IL-33, primary screen, biochemical, AlphaLISA. AID 1259354, 2018. Interleukin-1 receptor-like 1 (Homo sapiens), Q01638. inhibition, % for hits at 17 µM. 2.3% of 78,000 active. AlphaLISA ST2-Fc/biotin-IL-33 interaction, 1 h; in the data active = inhibition above about 30%
Target sequence (Q01638 whole entry, looked up): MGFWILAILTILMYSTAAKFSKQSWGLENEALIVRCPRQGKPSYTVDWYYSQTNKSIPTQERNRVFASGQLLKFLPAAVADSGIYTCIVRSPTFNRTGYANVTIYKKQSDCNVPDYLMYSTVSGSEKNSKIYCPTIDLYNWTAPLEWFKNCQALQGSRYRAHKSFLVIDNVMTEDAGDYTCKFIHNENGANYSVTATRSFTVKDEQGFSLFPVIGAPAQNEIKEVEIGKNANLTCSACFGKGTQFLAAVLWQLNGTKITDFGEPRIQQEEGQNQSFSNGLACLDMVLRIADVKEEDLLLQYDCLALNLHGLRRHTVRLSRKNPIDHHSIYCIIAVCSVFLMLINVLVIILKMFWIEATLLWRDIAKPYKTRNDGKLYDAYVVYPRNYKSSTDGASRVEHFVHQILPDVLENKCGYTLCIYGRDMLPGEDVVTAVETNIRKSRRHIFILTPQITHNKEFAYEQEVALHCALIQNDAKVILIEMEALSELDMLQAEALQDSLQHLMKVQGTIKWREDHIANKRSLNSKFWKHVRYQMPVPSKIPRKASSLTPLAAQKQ
* hit, by the source's call; i = inactive; ! = not confirmed by another sample.

SMILES	ST2 IL33 inh
CCOc1cc(/C=C2/Sc3ccccc3C2=O)ccc1O	59%*
O=C(Nc1sc2c(c1C(=O)NCc1ccco1)CCCC2)c1ccccc1[N+](=O)[O-]	30%*
C=CCOc1ccc(/C=c2\sc3nc(=O)c(C)nn3c2=O)cc1	i
Cc1ccc(/C=C2\CS/C(=C\c3ccc(C)o3)C2=O)o1	60%*
O=c1cc(-c2ccc(O)cc2)oc2c(C3OCC(O)C(O)C3O)c(O)c(C3OCC(O)C(O)C3O)c(O)c12 (stereo not drawn)	i
Cc1ccccc1NC(=O)c1cccc(Br)c1	i
CCN(CC)c1ncccc1CNC(=O)c1nccc2ccccc12	i
COc1ccc(OC)c(/C=C2\C(=O)N(c3ccc(Cl)c(C(=O)O)c3)N=C2C)c1	i
O=C(NC(Nc1ccc(Cl)cc1)C(Cl)(Cl)Cl)c1cccnc1 (stereo not drawn)	i
CCCNS(=O)(=O)c1cc(OC)ccc1OC	i
CC(C)CN(CC(C)C)S(=O)(=O)c1cccs1	i
COc1ccc(CN2CCN(c3ccccc3OC)CC2)cc1OC	30%*
Cc1cccc(NCN2C(=O)c3cccc([N+](=O)[O-])c3C2=O)c1	i
Cc1cc(C)n(-c2cccc3cccnc23)n1	i
COc1cc2c(cc1OC)C(C(=O)N1CCCCC1C)C(c1cccs1)N(C)C2=O (stereo not drawn)	i
O=C(Nc1c(F)cc(F)cc1Br)c1cc(-c2cccs2)on1	i
CCN(CC)S(=O)(=O)c1ccc(C(=O)N2CCN=C2SCc2ccccc2F)cc1	i
CCCCC1(C)OC(=O)C(=Cc2ccc(OC)c(I)c2)C(=O)O1 (stereo not drawn)	i
COc1ccc(/C=C(/NC(=O)c2cccs2)C(=O)NC(C)(C)C)cc1OC	i
O=C(O)c1c(NC(=O)c2cccc3ccccc23)sc2c1CCCC2	i
Cc1ccsc1C1C(C#N)=C(N)OC2=C1C(=O)CC(c1ccccc1)C2 (stereo not drawn)	i
COc1cc(NS(=O)(=O)c2ccc(Cl)cc2)c(OC)cc1NC(=O)c1ccccc1	i
O=[N+]([O-])c1cc(Br)cc(C=Nc2ccc3oc(-c4ccncc4)nc3c2)c1O	i
CC(=O)c1cccc(NC(=O)O[C@@H]2CO[C@H]3[C@@H]2OC[C@@H]3NC(=S)Nc2ccccc2)c1	i
CCCCNC(=O)c1cn(C)c(=O)c2c1c1ccccc1n2C	i
SMILES	ST2 IL33 inh
O=C1CC(c2ccccc2)CC2=C1C(c1cc3c(cc1[N+](=O)[O-])OCO3)Nc1ccccc1N2 (stereo not drawn)	44%*
Cc1ccc(C(=O)N2CCN(C(=O)c3ccccc3)C2c2ccc(N(C)C)cc2)cc1 (stereo not drawn)	i
c1ccc(COc2cccc(CN3CCN(c4ncccn4)CC3)c2)cc1	i
COc1cccc(/C=C2\C(=O)Nc3ccc(Br)cc32)c1OC	i
COc1cccc(NC(=O)CCCc2ccccc2)c1	i
Cc1nc(N(C)C)ncc1C(=O)N[C@@H]1c2ccccc2C2(CCNCC2)[C@H]1O	i
CC(C)c1ccc(N2C(=O)C3C4C=CC(C4)C3C2=O)cc1 (stereo not drawn)	i
Cc1ccc(-c2ccc(C(=O)NCCCn3ccnc3C(C)C)cn2)cc1	i
O=C(CSc1nc2c(c(=O)n1-c1ccc(F)cc1)SCC2)NC1CCCCC1	i
Cc1ncc(CO)c(CN(C)Cc2noc(C3CCC3)n2)c1O	i
CCSc1nnc(-c2cccnc2)n1Cc1ccccc1	i
O=C(c1ccc([N+](=O)[O-])cc1)c1ccc(Cl)c(Cl)c1	58%*
Cc1ccccc1NC1=CC(=O)CC(C)(C)C1	i
CCn1cc(SCC(=O)N2CCC3(CC2)CNC(=O)C3)c2ccccc21	i
CC1=NN(c2ccc(Br)cc2)C(=O)/C1=C/c1cccs1	39%*
CC1(C)CC(N2C(=O)OC(C)([C@H]3CC4C=CC3C4)C2(C)O)CC(C)(C)N1 (stereo partly drawn)	98%*
CC(C)C(NS(=O)(=O)c1cccs1)C(=O)NCCc1ccc(Cl)cc1 (stereo not drawn)	i
COc1cccc(C(=O)Nc2ccc(Nc3nc(C)cc(Nc4ccccc4)n3)cc2)c1	i
COc1ccc(NC(=O)c2cccc(Oc3ccc(C(F)(F)F)cc3[N+](=O)[O-])c2)cc1	i
O=C(c1cccn2c(=O)c3sccc3nc12)N1CC=C(c2ccccc2)CC1	i
OC[C@@H]1O[C@H](CN(Cc2ccc(F)cc2)Cc2ccc(F)cc2)[C@H](N2CCN(c3cccc(C(F)(F)F)c3)CC2)[C@@H]1O	i
O=C(O)/C(=C/c1ccc2c(c1)OCO2)NC(=O)c1ccccc1Cl	i
CCOC(=O)CCNC(=O)N1CCCC(Nc2ccc3c(c2)OCO3)C1 (stereo not drawn)	i
COc1ccc(C(O)=C2C(=O)C(=O)N(CCCN3CCOCC3)C2c2cccs2)cc1OC (stereo not drawn)	i
CC1CCCCC1NC(=O)/C=C1\Sc2ccccc2NC1=O (stereo not drawn)	i
SMILES	ST2 IL33 inh
O=C(c1cc(-c2ccc(Br)cc2)on1)N1CCCc2ccccc21	i
CCc1ccc(S(=O)(=O)N=C2C=C(Nc3ccc(O)cc3)C(=O)c3ccccc32)cc1	91%*
Cn1c(=O)c2nc(-c3ccccc3)oc2c2ccccc21	i
Cc1nn(-c2ccccc2)c2c1C(c1cccc([N+](=O)[O-])c1)C(C#N)=C(N)O2 (stereo not drawn)	i
CC(=O)c1ccc(OC(=O)N2CCCCC2)cc1	i
Cc1cc(C)n(-c2nc3ccccc3[nH]c2=O)n1	46%*
c1csc(C2=NN3C(C2)c2ccccc2OC32CCCC2)c1 (stereo not drawn)	i
c1ccc2c3c([nH]c2c1)CN(Cc1ccc2c(c1)OCO2)CC3	i
Cc1oc(-c2ccccc2Cl)nc1CSCC(=O)NC1CCCC(C)C1C (stereo not drawn)	i
CN(CCCNC(=O)Cn1nc(-c2ccccc2)ccc1=O)Cc1ccccc1	i
CC1=NN(c2ccc(I)cc2)C(=O)/C1=C/c1ccc(N(C)C)cc1	38%*
O=C(c1cccc(F)c1)N1CCN(c2ccc([N+](=O)[O-])c(NCc3ccccc3)c2)CC1	36%*
O=C(Nc1cccc(Br)c1)c1c[nH]c(=O)n(-c2ccccc2)c1=O	i
Cc1ccc2c(C)c(C(=O)NCCn3nc(-c4ccccc4)ccc3=O)oc2c1C	i
Cc1nc([N+](=O)[O-])c(N2CCN(c3ccccn3)CC2)n1Cc1ccccc1	i
O=C(Nc1nc2ccccc2s1)c1cccc2ccccc12	i

Screening data deposited in PubChem BioAssay by Paczesny and Yang Labs, IUPUI and University of Michigan.
